HTT aggregate: qHTS Multiplex Assay to Identify Dual Action Probes in a Cell Model of Huntington: Aggregate Formation (GFP) | PC12 HttQ103-GFP aggregates, Acumen cytometry, 40 h | Potency, µM (titrated, usually from 46.1 µM), without a hit: at the highest dose activity change, negative = inhibition, hits mostly inhibitors | 220,000 tested, 1.1% active | AID 1688, 2009; note: % is set by controls: 0 for no effect and ±100 for the full control effect; nearly all actives have a fitted effect of over 60% in size
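Ecdysone-promoter PC12 model expressing HTT exon 1 Q103 fused to GFP, induced by tebufenozide at 100 nM final. Compounds titrated; aggregates sized 1–25 µm scored on a 488 nm laser cytometer.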
PINK1 expr mod: A Quantitative High throughput Screen to Identify Chemical Modulators of PINK1 Expression | PINK1 immunofluorescence, high-content cytometry, 24 h | Potency, µM (series often up to 76.6 µM), without a hit: top-dose activation (PINK1 increase), usual class: activators | 410,000 tested, 0.2% active; active = well fitted activation curve with a large enough effect; inconclusive = small, poorly fitted or top-dose-only effect; cell line not stated here; note: % of control where 0% means no effect; nearly all actives have a fitted effect of over 65% in size
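Measures PINK1 amount and localization on or inside mitochondria by immunofluorescence. Stable cells get compounds at 5 concentrations for 24 hours before fixation and staining; CCCP controls included.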
HTT ATP protect: qHTS Multiplex Assay to Identify Dual Action Probes in a Cell Model of Huntington: Cytoprotection (ATP). PC12 HTT-Q103 induced, cytoprotection, ATP luminescence, 40 h. Potency, µM (titrated, usually from 56.4 µM), for the others: cytoprotection (ATP increase), hits mostly activators. 230,000 tested, 0.14% active; note: % of control where 0% means no effect; nearly all actives have a fitted effect of over 45% in size
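PC12 cells stably carrying ecdysone-inducible Htt exon 1 (Q103)–GFP were induced with 100 nM tebufenozide (final) alongside library compounds in a dose series. Cytoprotection was scored as retained ATP by ATPlite luminescence.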
Epigenetic reg: Quantitative High-Throughput Screen for Regulators of Epigenetic Control; murine LDR cells, GFP reporter derepression, 30 h; AID 1865, 2009; 280,000 tested, 0.2% active; Potency, µM (series often up to 53.9 µM), for inactives: top-dose GFP activation, actives largely listed as activators; note: % of control where 0% means no effect; nearly all actives have a fitted effect of over 60% in size
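Readout is the number of GFP-expressing murine LDR cells, counted by cytometry following washing. Cells were treated with compound for 30 h at 37 C; the stably integrated CMV-GFP locus is normally silent.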
The depositor's hits bear a star; ? = inconclusive; . = not tested or not shown; [ ] = remark or other dose. Many of the other results were omitted from the sample, so hits are more common in it than they were. Unless noted, calls come from the whole dose curve; as a rule, active = well fitted curve in the direction sought with a large enough effect; inconclusive = small, poorly fitted or top-dose-only effect, or another doubt; inactive = no such curve, though single readings can be large; an effect the other way counts as inactive or inconclusive. Potency is the fitted concentration of half-maximal effect.

SMILES	HTT aggregate	PINK1 expr mod	HTT ATP protect	Epigenetic reg
Cc1ncc(CO)c(/C=N/NC(=O)c2ccc(O)cc2)c1O	?	-1%	11%[10 µM]	-1%
C=C(C(C)=O)C(O)c1ccc(Cl)cc1 (centres undefined)	.	.	.	0%
CCCSc1nn2c(=O)c3ccccc3nc2s1	-31%	-2%	-54%	0%
Cc1cc(C(=O)Nc2nnc(C3CCCCC3)s2)cs1	2%	?	7%	2%
COc1cccc2ccc(CC(O)(c3ccccc3)c3ccccc3)nc12	.	40µM*	.	.
CCN(C(=O)COC(=O)CSc1cc(C)c2ccccc2n1)c1ccccc1	.	-1%	.	.
COc1ccc2cc3c(N)nn(C(=O)c4ccc(F)cc4)c3nc2c1	2.8µM*	-1%	-10%[10 µM]	-1%
Cc1cc(C(F)(F)F)c2c(N)c(C(=O)Nc3cc(C)on3)sc2n1	-6%	22µM*	-6%[10 µM]	?
Cc1ccc(CSCCNC(=O)CN(c2cccc([N+](=O)[O-])c2)S(C)(=O)=O)cc1	12%[9.22 µM]	0%	?	0%
COc1ccc2nc(SCC(=O)O)nc(C)c2c1	4%	-2%	-2%	2%
CC(C)Cc1nnc(NC(=O)CN2C(=O)C3CCCCC3C2=O)s1 (centres undefined)	.	0%	.	.
CC(=O)N1CCc2cc(S(=O)(=O)NC3CCCc4ccccc43)ccc21 (centres undefined)	7.1µM*	1%	38%[10 µM]	-1%
COc1cccc(C2c3[nH]c4ccccc4c3CCN2Cc2ncc[nH]2)c1 (centres undefined)	7%[9.22 µM]	1%	-4%[10 µM]	5%
O=C(Cc1ccc(Cl)cc1)Nc1ccc(N2CCN(C(=O)c3ccco3)CC2)c(Cl)c1	10µM*	0%	-4%[0.074 µM]	-5%
Cc1ccc(NC(=O)c2sc3nc(-c4ccncc4)ccc3c2N)cc1	.	32µM*	.	22µM*
Cc1ccccc1N1OC2C(=O)N(c3ccc(F)cc3)C(=O)C2C1c1ccccn1 (centres undefined)	-3%	7%[38.3 µM]	-13%[10 µM]	-1%
COc1ccc(C(=O)CSc2cc(C)nc3nc(C)nn23)cc1OC	.	.	13µM*	-2%
Cc1nc(C)c(C(=O)Nc2ccc(Oc3ccccc3)cc2)o1	?	5.6µM*	5%[10 µM]	-10%
CCOc1ccc(C(=O)N/N=C/c2cccc3cccnc23)cc1	3.5µM*	1%	-64%	1%
O=[N+]([O-])c1cc2c(cc1C=Nc1ccccc1)OCO2	-18%	2%	6%	3%
O=C(O)CCCn1cc(NC(=O)c2ccc(Br)o2)cn1	10%	0%	-23%	-1%
c1ccc(CCNc2nc(-c3ccccn3)nc3ccccc23)cc1	-32%[9.22 µM]	40µM*	-47%[10 µM]	2%
CC1CCN(S(=O)(=O)c2ccc3c(ccc(=O)n3CC(=O)Nc3ccc(C(C)C)cc3)c2)CC1	.	-5%	.	-1%
CCN(CC)S(=O)(=O)c1ccc(NC(=O)Nc2cccc(C(F)(F)F)c2)cc1	16µM*	?	-63%	-6%
O=C(NCc1cccc(F)c1)c1cccc(OC2CCN(C(=O)C3CC3)CC2)c1	.	0%	.	.
SMILES	HTT aggregate	PINK1 expr mod	HTT ATP protect	Epigenetic reg
Cc1nn(-c2ccccc2)c(Cl)c1CN(C(=O)CCl)c1ccc(Cl)cc1	25µM*	-4%	-3%[10 µM]	-1%
CN(C)c1ccc(C(C[N+](=O)[O-])c2c(N)n(C)c(=O)n(C)c2=O)c(F)c1C#N (centres undefined)	.	1%	.	.
O=C(NC(=S)NCc1ccc(F)cc1)c1ccccc1	-7%	1%	.	-2%
CC(=O)C1=C(C)NC(SCC(=O)c2ccccc2)=C(C#N)C1c1ccco1 (centres undefined)	2%	.	-21%	-3%
COc1ccc2[nH]c3c(N4CC(C)OC(C)C4)ncnc3c2c1 (centres undefined)	1%	3%	-12%	-4%
C/C(=N\NC(=O)c1ccccc1)c1nc2ccccc2n1C	11µM*	1%	.	-2%
CC(C)(C)NC(=O)C(=O)NNC(=O)c1cccc(F)c1	0.63µM*	-3%	?	-7%
C/C(=N\NC(=O)c1cc(-c2cccs2)nc2ccccc12)c1ccccn1	0.89µM*	1%	-131%	?
Cc1ccc2[nH]c(=O)c(C(c3nnnn3C3CCCC3)N3CCCc4ccccc43)cc2c1 (centres undefined)	35µM*	5%	9%[10 µM]	0%
Cc1ccc(-c2noc(-c3ccccc3NC(=O)c3ccccc3)n2)cc1	.	2%	.	13%
COCCN(C(=O)c1csnn1)C(C(=O)NC1CCCCC1)c1ccc(Cl)cc1 (centres undefined)	.	1%	.	.
Cc1ccccc1S(=O)(=O)Cc1ccc(C(=O)N2CCN(c3cccc(C)c3C)CC2)o1	13µM*	-3%	-40%[10 µM]	-1%
C/C(=C1\SC(N2CCOCC2)=NC1=O)c1ccccc1	-3%[9.22 µM]	-8%[38.3 µM]	-1%	-1%
O=[N+]([O-])c1ccc(/C=N/Nc2nc(N3CCCCCC3)nc(N3CCCCCC3)n2)o1	7.1µM*	10%	-15%[10 µM]	?
O=[n+]1cc(-c2ccc(F)cc2)n([O-])c2c1CCC2	-21%	1%	12%[10 µM]	0%
O=c1c2cccc3c(N4CCOCC4)ccc(c32)c2nc3ccccc3n12	-3%	.	0%[0.074 µM]	13µM*
O=C(Nc1ccc(Cl)c(Cl)c1)Nc1nnc(CSc2ccccc2)s1	2.8µM*	10µM*	26%[10 µM]	-3%
Cc1cccc(C(c2c(C)nn(-c3ccccc3)c2N)c2c(C)nn(-c3ccccc3)c2N)c1	-15%	3%	14%[1.9 µM]	1%
CC(/C=N/n1c(-c2cccnc2)n[nH]c1=S)=C\c1ccccc1	?	1%	-33%	2%
CC1CCN(C(C(=O)Nc2ccc(C(C)C)cc2)c2ccc3c(c2)OCO3)CC1 (centres undefined)	20µM*	?	0%	2%
CC(C)CNC(=O)COC(=O)c1c2c(nc3ccccc13)/C(=C/c1cccs1)CC2	5.6µM*	1%	-19%[10 µM]	-1%
CCc1ccc(C(=O)c2cn(CC(=O)Nc3cc(F)ccc3F)c3nc(C)ccc3c2=O)cc1	.	3%	.	20µM*
CCOc1ccc(NC(=O)CN(c2cc(C)cc(C)c2)S(=O)(=O)c2c(C)noc2C)cc1	-5%	4%	-13%[10 µM]	1%
O=C(Cc1ccccc1)N(Cc1cccnc1)c1nc2c(Cl)cccc2s1	.	0%	.	-1%
On1onc2c3cc(-c4ccccc4)nc3ccc21	-14%	12%	-3%	16µM*
SMILES	HTT aggregate	PINK1 expr mod	HTT ATP protect	Epigenetic reg
Cc1nc(NCCc2ccccc2)c2oc3ccccc3c2n1	7.9µM*	4%	-44%	0%
CCOc1ccc2[nH]c(C)cc(=O)c2c1	-7%	0%	-10%	-2%
Cc1ccc2c(c1)[nH]c1c(N3CCN(Cc4ccccc4)CC3)ncnc12	7.1µM*	.	-85%[0.074 µM]	4%
CC1(C2(O)CC(c3ccccc3)ON2)CCCCC1 (centres undefined)	7%	.	9%	-6%
CCN(c1ccccc1)S(=O)(=O)c1nnc(NC(=O)COc2cccc(C)c2)s1	.	1%	.	8.9µM*
CC1=C(C(=O)OCc2ccc3c(c2)OCO3)C(c2ccc(F)cc2)NC(=O)N1 (centres undefined)	1.4µM*	0%[38.3 µM]	-38%	0%
CC1=C(C#N)C(NC(=O)C2CCCCC2)(C(F)(F)F)C(=O)N1 (centres undefined)	13%	5%[38.3 µM]	9%	1%
Cc1ccc(C)c(NC(=S)NCc2cccs2)c1	5%	0%	-3%[10 µM]	3%
Cc1ccc2c(c1)NC(=O)CC(c1ccccc1)=N2	-12%	-1%	27%[1.9 µM]	-1%
Cc1ccn2c(NCc3ccccc3)c(-c3cccc(SC4CCCCC4)c3)nc2c1	.	25µM*	.	.

Source: PubChem (National Center for Advancing Translational Sciences (NCATS))
